Hits are enriched below; roughly 3.6% of the tested compounds scored in any of these assays.
BoNT-A LC inh2 – inhibitors of Botulinum neurotoxin A light chain protease. inhibition, % at 10 µM. multiplex microsphere protease substrate cleavage, flow cytometry. AID 588499. 360,000 tested, 0.17% active; also: plate controls were buffer without enzyme for full effect and enzyme alone for no effect
BJeLR viability – BJeLR cell viability loss | BJeLR (HRASV12) viability, CellTiter-Glo ATP luminescence, 48 h | inhibition, % (concentration not given with the values) | 300,000 tested, 0.17% active; in the data active = inhibition above about 50%; inconclusive = no clear call, values can overlap the other calls
3CLpro inhibitor – SARS-CoV 3CLpro protease inhibition. recombinant SARS-CoV 3CLpro, quenched FRET peptide cleavage. inhibition, % at 6 µM. 290,000 tested, 0.14% active. AID 1706; in the data active = inhibition above about 12%
Anthrax LF prot – anthrax lethal factor protease inhibition; multiplex microsphere protease cleavage assay, LF; inhibition, % at 10 µM; AID 588501; 360,000 tested, 0.12% active; P15917; also: plate controls were buffer without enzyme for full effect and enzyme alone for no effect
BoNT-F LC inh – blocks Botulinum neurotoxin F light chain protease; Multiplex microsphere protease cleavage assay, flow cytometry; inhibition, % at 10 µM; 360,000 tested, 0.22% active; in the data active = inhibition above about 35%, passing the limit was not always enough; inconclusive = no clear call, values can overlap the other calls; also: plate controls were buffer without enzyme for full effect and enzyme alone for no effect
Autofluor counter – counter-screen for toxin protease inhibitors: compound fluorescence | compound autofluorescence counterscreen, microsphere flow cytometry; active compounds read high | fluorescence intensity (no concentration beside the values) | 360,000 tested, 3.1% active | AID 624483; in the data active = fluorescence intensity above about 16000; inconclusive = no clear call, values can overlap the other calls
Numbers without * were called inactive; ? = inconclusive; . = no result given. Rule as the data show it, unless noted: active = inhibition above about 30%; inconclusive = no clear call, values can overlap the other calls; inactive = below that.

SMILES	BoNT-A LC inh2	BJeLR viability	3CLpro inhibitor	Anthrax LF prot	BoNT-F LC inh	Autofluor counter
Cc1ccc(N2CC(C(=O)Nc3ccccc3C(=O)NC3CCCCC3)CC2=O)cc1C (stereo unspecified)	?	-9	2	0	-4	22887*
COc1cc(OC)c(C2CC(=O)N3CN(c4ccccc4)CSC3=C2C#N)cc1OC (stereo unspecified)	?	2	-4	-4	0	20460*
COc1cc(OC)c(OC)cc1CNCCNC(=O)c1nonc1N	-2	-5	-6	1	-3	24547*
COc1cccc(C(c2cccc(OC)c2)c2ccccc2C(=O)O)c1	0	.	.	-10	2	2985
Nc1nc(Nc2cccc3ccccc23)nc(C2CCCC2=O)n1 (stereo unspecified)	.	-5	2	.	.	.
COc1cc(C(=O)NCC(C)C)cc(OC)c1OC	-1	0	2	-2	-1	16687*
CCOCCCNc1ccc(N2C(=O)CCCC2=O)cc1[N+](=O)[O-]	-5	-10	-3	-10	-10	3328
NNC(=O)c1cn2ccccc2n1	?	-1	0	-5	1	19411*
CCOC(=O)/C=c1\s/c(=C\c2c(OC)ccc3ccccc23)c(=O)n1CC(=O)NCC1CCCO1 (stereo unspecified)	-2	-15	5	-4	-6	16857*
Cc1cc(OCC(=O)N(Cc2ccco2)c2c(N)n(Cc3ccccc3)c(=O)[nH]c2=O)ccc1Cl	1	.	.	-1	9	?
CP(=O)(Nc1ccc(Cl)cc1)c1nc2c(s1)CCCC2 (stereo unspecified)	0	11	-2	-1	-2	4233
Cc1cccc(NC(=O)CSc2nnc(CNC(=O)c3ccco3)o2)c1	0	-8	-1	1	-1	5198
Cc1csc(CN(C)C(=O)CC2C(=O)NCCN2Cc2ccccc2C)n1 (stereo unspecified)	0	.	.	-2	1	3609
O=C1C=C(c2ccccc2)CC(c2cccs2)C1n1cnc([N+](=O)[O-])c1 (stereo unspecified)	0	2	1	1	-12	2405
Cc1ccc(-n2ncc3c(=O)n(CC(N)=O)cnc32)cc1	5	-2	-3	-1	-29	3511
CN(C)c1oc(-c2ccccc2)nc1C#N	0	-10	2	-4	1	22791*
C=CCC(NCc1ccccc1)c1ccccc1 (stereo unspecified)	1	6	3	-2	2	2142
CCCCOc1ccc(C(=O)NCC(=O)NCCCn2nc(C)cc2C)cc1	1	.	.	-12	-4	2909
O=C(COc1ccc(Cl)cc1Cl)N1CCN(c2ccccn2)CC1	0	31	3	2	-4	3739
CCc1nc2ccc(C(=O)NC3CCN(Cc4ccccc4)CC3)cn2c1N(C)Cc1ccc(N(C)C)cc1	0	.	.	1	-3	2956
O=C(CCN1C(=O)C2CC=C(Cl)CC2C1=O)NCc1ccccc1 (stereo unspecified)	1	-3	3	-3	9	2723
C/C(=N/NC(=O)CNc1ccc(C)cc1)c1ccc(Br)s1	0	-20	-2	1	-3	19958*
Cc1cc2oc(C(=O)N(Cc3ccco3)C3CCS(=O)(=O)C3)cc(=O)c2cc1Cl (stereo unspecified)	0	8	-3	3	3	23579*
COc1cccc(N2C(=O)NC(=O)C3(Cc4cc(C)ccc4N(C)C3)C2=O)c1 (stereo unspecified)	0	-3	-1	-1	-8	2993
O=C(/C=C/[C@H]1O[C@@H](n2ccc(=O)[nH]c2=O)[C@H](O)[C@@H]1O)NC(c1ccccc1)c1ccccc1	-1	.	.	1	4	4226
SMILES	BoNT-A LC inh2	BJeLR viability	3CLpro inhibitor	Anthrax LF prot	BoNT-F LC inh	Autofluor counter
Nc1c(C(=O)NCc2ccco2)c2nc3ccccc3nc2n1CCN1CCOCC1	6	10	-5	1	6	21216*
COc1ccc(C(=O)CC(Nc2ccc([N+](=O)[O-])cc2)c2ccc(OC)cc2)cc1 (stereo unspecified)	-2	9	6	-2	-4	24070*
O=c1cc(N2CCCCCC2)[nH]c(=O)n1-c1ccccc1Cl	0	.	-2	1	-2	2008
COc1cccc(C=NNc2nc3ccccc3s2)c1OC	0	.	.	-11	1	3553
COc1ccc(Cl)cc1NC(=O)CN(C)C(=O)CCSc1ccc(C)cc1	-182	.	.	-43	-285	?
Cc1cc(C)cc(NC(=O)C2CCCN(c3nccc(C)n3)C2)c1 (stereo unspecified)	0	-4	3	-4	1	16127*
COc1ccc(C)c2sc(N(CCCN(C)C)C(=O)c3ccc(S(=O)(=O)N4CCc5ccccc5C4)cc3)nc12	.	81*	.	.	.	.
COc1ccccc1N(Cc1ccccc1)S(=O)(=O)c1cccc(C(=O)Nc2cc(C)ccn2)c1	-5	10	3	-4	-1	?
Cc1ccc(Nc2nc(N)nc(CN3CCN(C)CC3)n2)cc1	0	-6	-3	-1	-5	3047
N#CC1=C(N)Oc2c(c(=O)oc3ccccc23)C1c1ccncc1 (stereo unspecified)	0	.	-1	-4	-3	5900
Cn1c(SCC(=O)N2CCCC2)nnc1-c1ccc(S(=O)(=O)N2CCCC2)cc1	0	-10	0	-1	0	10121
Cc1ccc(CNC(=O)CN(C(=O)C2(C)CC(=O)N=C3C=CC=CN32)c2ccc(F)cc2)cc1 (stereo unspecified)	1	-20	-2	3	2	5279
Cc1nc(N)sc1-c1csc(Nc2ccc(Cl)cn2)n1	12	3	4	-5	11	16519*
CCOC(=O)c1nnn(-c2nonc2N)c1CSc1ccccc1	1	1	-2	-1	4	22923*
COc1cccc(C(=O)CN(C(=O)c2ccc(Cl)c(Cl)c2)N2C(=O)C3CCCCC3C2=O)c1 (stereo unspecified)	-2	3	6	-3	-3	17192*
CCNC(=O)c1oc2c(c1C)C(=O)CC(C)(C)C2	2	6	1	-20	-1	20892*
COc1ccccc1NC(=O)c1ccc(-n2cccn2)nc1	0	16	1	1	-2	22967*
CC1CN(c2cc3nccnc3cc2F)CC(C)O1 (stereo unspecified)	?	11	7	1	1	16271*
O=C(C1CCN(c2ccc(N3CCOCC3)nn2)CC1)N1CCN(c2ccc(F)cc2)CC1	2	-26	-2	-1	1	22313*
COc1ccc(NC(=O)c2cc(C)nn2-c2ccccc2)cc1	-4	-1	-3	-9	-9	3925
Cc1cccn2cc(-c3ccc(F)cc3)nc12	-1	-1	2	-3	-2	23835*

From PubChem BioAssay
